According to PubChem BioAssay (Tox21):
A number with no mark means an inactive call. Active and inactive are the calls of the source. Calls come from the whole dose curve.

The compounds below were run against Estrogen receptor (Homo sapiens) (UniProt P03372) (assay: qHTS assay to identify small molecule agonists of the estrogen receptor alpha (ER-alpha) signaling pathway in the presence of an antagonist (AID 1259383; note: nearly all actives have a fitted effect of over 15% in size; for activation: top concentration of the series differs between compounds)). Details: VM7Luc4E2 cells, ERE-luciferase, +ICI-182,780, 22 h; series mostly up to 92.4 µM; activation: at the top concentration.
Chain of Estrogen receptor (Homo sapiens) (P03372 whole entry, looked up): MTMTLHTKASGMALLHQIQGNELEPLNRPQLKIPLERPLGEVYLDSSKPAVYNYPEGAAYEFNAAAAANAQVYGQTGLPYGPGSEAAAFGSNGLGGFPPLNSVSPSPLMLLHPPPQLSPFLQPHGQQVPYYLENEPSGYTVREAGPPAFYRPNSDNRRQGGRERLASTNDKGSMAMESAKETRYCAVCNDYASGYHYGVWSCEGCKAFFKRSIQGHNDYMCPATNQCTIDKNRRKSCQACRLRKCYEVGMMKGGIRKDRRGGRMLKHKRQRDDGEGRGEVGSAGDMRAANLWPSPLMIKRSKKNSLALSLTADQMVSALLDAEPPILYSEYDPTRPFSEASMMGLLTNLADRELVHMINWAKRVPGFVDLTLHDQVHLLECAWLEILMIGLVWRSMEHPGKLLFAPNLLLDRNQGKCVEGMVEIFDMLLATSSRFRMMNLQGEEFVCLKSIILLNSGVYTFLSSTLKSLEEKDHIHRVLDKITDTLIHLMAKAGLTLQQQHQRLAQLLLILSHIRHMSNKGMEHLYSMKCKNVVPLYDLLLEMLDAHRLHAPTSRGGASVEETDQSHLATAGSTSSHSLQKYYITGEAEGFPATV
Outline: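 VM7Luc4E2 cells express endogenous full-length ER-alpha with an ERE-luciferase reporter and were hormone-deprived for 5 days. Compounds at 15 concentrations were added with 10.0nM ICI-182,780 for 22hr at 37C. Luminescence was read with ONE-Glo.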
% is set by controls: 0 for no effect and ±100 for the full control effect; potency is the fitted concentration of half-maximal effect.

SMILES | activation | Potency
CC/C=C(\C)C=O | -0.0758% | 
O=C(O)CN(CCCN(CC(=O)O)CC(=O)O)CC(=O)O | -0.204% [at 19 µM] | 
CSc1ccc(O)cc1C | 0.143% | 
O=C(NCc1ncc(C(F)(F)F)cc1Cl)c1c(Cl)cccc1Cl | -2.56% | 
O=c1cc[nH]cc1 | 1.32% | 
CN1CCN(CCCN2c3ccccc3Sc3ccc(Cl)cc32)CC1 | -0.158% [at 42.5 µM] | 
CCOc1nc(F)cc2nc(S(=O)(=O)Nc3c(Cl)cccc3C(=O)OC)nn12 | -3.25% | 
Cn1ccnc1 | -1.69% | 
CC(C)C(=O)C(C)C | 0.523% | 
CCN(CC)c1ccc2c(c1)Oc1cc(N(CC)CC)ccc1C21OC(=O)c2ccccc21 | -3.7% [at 42.5 µM] | 
Cc1cc(Br)ccc1NC(=O)CCl | -15.8% | 
[Cl][Eu]([Cl])[Cl] | -0.634% | 
COc1cc(/C=C/C(=O)CC(=O)/C=C/c2ccc(O)c(OC)c2)ccc1O | 1.47% | 
N#CCCOCCC#N | -0.977% | 
Oc1cccc2c(O)cccc12 | 2.74% | 
Nc1ccc(F)c([N+](=O)[O-])c1 | 0.966% | 
CC(=O)CC(N)=O | -0.0744% | 

SMILES | activation | Potency
Oc1ccc(C2(c3ccc(O)c(C4CCCCC4)c3)CCCCC2)cc1C1CCCCC1 | -12.3% | 
CCSCC | -0.208% | 
C=CC(=O)OCCOC1C2CCC1C1CC=CC12 (stereo not drawn) | 0.428% [at 19 µM] | 
CC(C=O)c1ccccc1 (stereo not drawn) | -1.44% | 
CCCC(C)C=O (stereo not drawn) | 2.16% | 
C=CC(=O)O[C@H]1C[C@@H]2CC[C@@]1(C)C2(C)C | 0.102% | 
O=C1OC(=O)c2cc(-c3ccc4c(c3)C(=O)OC4=O)ccc21 | -0.755% | 
CCCCCCCCCCCCCCCCCCNC(=O)OC1CCN(C(=O)OC[C@H](COC(=O)N(Cc2cccc[n+]2CC)C(=O)c2ccccc2OC)OC)CC1 | -9.11% [at 42.5 µM] | 
C=C[Si](C)(C)Cl | -1.47% [at 8.39 µM] | 
CCC(C)(C)c1ccc(CC(C)CN2C[C@@H](C)O[C@@H](C)C2)cc1 (stereo partly drawn) | -0.0971% [at 42.5 µM] | 
CN1CCN(c2ccccc2/C=C2\SCCN(c3ccc(Cl)c(Cl)c3)C2=O)CC1 | -15% | 
Cc1ccc2nc(-c3ccc(N)cc3)sc2c1S(=O)(=O)O | 8.64% [at 42.5 µM] | 
O=[N+]([O-])c1ccc(CO)cc1 | 0.601% | 
NC(=O)c1ccccc1Cl | 0.261% | 
O=C(O)C[C@H](O)C[C@H](O)/C=C/c1c(C2CC2)nc2ccccc2c1-c1ccc(F)cc1 | -0.342% [at 19 µM] | 
CCN(CC)c1ccc(N=Nc2ccccc2)cc1 |  | 193 nM (active)
